Results on 28 molecules are retold here after PubChem BioAssay (EPA / NIEHS).

Each structure is given as a SMILES string. Activity calls are given as the source filed them. Rule for the calls: active = hit-call score of the fitted dose curve at least 0.9, where 1 is the maximum; inactive = score below 0.9.

A word on the AC50: it is the concentration giving half of the maximal activity seen.

Sequence of Hypoxia-inducible factor 1-alpha (Homo sapiens) (Q16665 whole entry, looked up): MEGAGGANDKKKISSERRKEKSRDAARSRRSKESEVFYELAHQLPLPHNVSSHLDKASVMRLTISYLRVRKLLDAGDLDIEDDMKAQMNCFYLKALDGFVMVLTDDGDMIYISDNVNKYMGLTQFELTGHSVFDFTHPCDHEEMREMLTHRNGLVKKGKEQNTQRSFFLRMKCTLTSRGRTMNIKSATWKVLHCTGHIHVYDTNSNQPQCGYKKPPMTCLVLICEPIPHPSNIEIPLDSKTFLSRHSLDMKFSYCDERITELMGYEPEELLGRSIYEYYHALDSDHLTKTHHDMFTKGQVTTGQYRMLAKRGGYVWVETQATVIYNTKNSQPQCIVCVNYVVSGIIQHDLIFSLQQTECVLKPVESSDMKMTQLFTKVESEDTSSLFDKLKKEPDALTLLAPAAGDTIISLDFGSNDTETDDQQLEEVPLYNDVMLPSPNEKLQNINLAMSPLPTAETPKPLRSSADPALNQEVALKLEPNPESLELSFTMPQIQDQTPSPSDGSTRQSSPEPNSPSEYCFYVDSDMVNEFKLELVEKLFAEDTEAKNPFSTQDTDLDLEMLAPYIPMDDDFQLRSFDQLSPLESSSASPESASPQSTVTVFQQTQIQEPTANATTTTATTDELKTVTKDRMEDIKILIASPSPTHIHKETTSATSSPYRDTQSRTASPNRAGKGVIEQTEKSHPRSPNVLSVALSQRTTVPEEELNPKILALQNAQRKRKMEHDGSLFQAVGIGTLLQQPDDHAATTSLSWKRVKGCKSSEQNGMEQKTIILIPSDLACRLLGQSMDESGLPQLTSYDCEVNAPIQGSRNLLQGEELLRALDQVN

Read-out in the first experiment: Hypoxia-inducible factor 1-alpha (Homo sapiens) (UniProt Q16665)
Description: LTEA_HepaRG_HIF1A: Life Technologies and Expression Analysis (LTEA) Assay for Hypoxia-inducible factor 1 (HIF1A) Trancription factor using HepaRG (AID 2283503).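 Note: HIF1A transcript by TaqMan qRT-PCR normalized to ACTB GAPDH and POLR2A.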 To be noted: mRNA level, 48 h; actives raise or lower the signal. In short, it runs like this:
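Gain- or loss-of-signal HIF1A mRNA changes are fitted against a DMSO baseline. HepaRG cultures receive eight concentrations, highest 100 uM, for 48 h in serum-free induction medium with 0.5% DMSO.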
Take `Nc1cc(Cl)cc(C(=O)O)c1Cl`: the result was inactive.
As for `O=C(Nc1ccccc1)c1ccccc1I`, the result was inactive.
With `OCCOCCO`, the call was inactive.
On to `Nc1ccc(Cl)cc1N`, for which the AC50 is 19.7 µM (active).
As to `Cc1ccc(N)cc1`, the result was inactive.
Turning to `N#CC(Br)Br`, the molecule was called inactive.
The same measure, in the same setting: in the case of `Nc1ccc(Oc2ccc(N)cc2)cc1` it was “inactive”.
As for `[O-][Cl+]O`, the call was inactive.
Consider `CCCCCCCCOC(=O)c1ccc(C(=O)OCCCCCCCC)c(C(=O)OCCCCCCCC)c1`, for which the outcome was inactive.
On to `COc1cc(C=O)cc2c1[C@H](COC(N)=O)[C@]1(OC(C)=O)ON2C[C@H]2[C@@H]1N2C(C)=O`, for which the AC50 was 3.94 µM (active).
Take `CCCCC(CC)COC(=O)c1ccc(C(=O)OCC(CC)CCCC)c(C(=O)OCC(CC)CCCC)c1` (centres undefined): the call was inactive.
Still for that read-out and setting: under `Cn1cc(-c2ccccc2)c(=O)c(-c2cccc(C(F)(F)F)c2)c1` stands “inactive”; under `CN(C)c1ccccc1`, “inactive”; under `CCC(C)c1ccc(O)cc1` (centres undefined), “inactive”.
Consider `N#CC(Br)(Br)C(N)=O`, for which the molecule was called inactive.
For `C1=Cc2cccc3cccc1c23`, the molecule was called inactive.
For `CO[C@@H]1[C@H](OC(=O)NC(=O)CCl)CC[C@]2(CO2)[C@H]1[C@@]1(C)O[C@@H]1CC=C(C)C`, the molecule was called inactive.
For the molecule `CC(C)(C)OOC(C)(C)CCC(C)(C)OOC(C)(C)C`, the molecule was called inactive.
`Cc1cccc(N)c1N`: the result was inactive.
On to `O=C(Oc1ccc(Br)cc1)N1CCN2CCC1CC2`, for which the result was inactive.
Same read-out and setting: in the case of `O=P(OCCCl)(OCCCl)OCCCl` it was “inactive”; in that of `CNC(=O)Oc1cccc2c1OC(C)(C)C2`, “inactive”.
Turning to `ClC1=C(Cl)C2(Cl)C3C(Cl)C=CC3C1(Cl)C2(Cl)Cl` (centres undefined), the AC50 is 33.8 µM (active).
Regarding `[Cl-].[Cl-].[Hg+2]`, the result was inactive.
Regarding `O=Cc1ccco1`, the call was inactive.
Turning to `Cc1ccc(N)c(N)c1`, the molecule was called inactive.
With `COP(=S)(OC)SCN1C(=O)c2ccccc2C1=O`, the molecule was classed as inactive.
As for `CC(C)COC(=O)c1ccccc1C(=O)OCC(C)C`, the outcome was inactive.

Read-out in the next experiment: 3-Hydroxy-3-Methylglutaryl-CoA Synthase 2 (HMGCS2), HMGCS2 (gene 3158)
The experiment can be described thus: LTEA_HepaRG_HMGCS2: Life Technologies and Expression Analysis (LTEA) Assay for 3-Hydroxy-3-Methylglutaryl-CoA Synthase 2 (HMGCS2) using HepaRG (AID 2283504). To be noted: mRNA level, 48 h; actives raise or lower the signal. Put shortly:
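qRT-PCR read-out of HMGCS2 transcript, normalised to three housekeeping genes, in HepaRG cells after 48 h chemical exposure. Eight-point curves from 100 uM, half-log dilutions, 0.5% DMSO vehicle; gain or loss fitted relative to DMSO baseline.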
For the molecule `Nc1cc(Cl)cc(C(=O)O)c1Cl`, the molecule was called inactive.
`O=C(Nc1ccccc1)c1ccccc1I`: the outcome was inactive.
On to `OCCOCCO`, for which the molecule was called inactive.
`Nc1ccc(Cl)cc1N`: the half-maximal activity concentration (AC50) was 34.1 µM (active).
`Cc1ccc(N)cc1`: the molecule was called inactive.
For the molecule `N#CC(Br)Br`, the molecule was classed as inactive.
Turning to `Nc1ccc(Oc2ccc(N)cc2)cc1`, the result was inactive.
Regarding `[O-][Cl+]O`, the call was inactive.
Still for that read-out and setting: under `CCCCCCCCOC(=O)c1ccc(C(=O)OCCCCCCCC)c(C(=O)OCCCCCCCC)c1` stands “inactive”.
For `COc1cc(C=O)cc2c1[C@H](COC(N)=O)[C@]1(OC(C)=O)ON2C[C@H]2[C@@H]1N2C(C)=O`, the AC50 was 0.827 µM (active).
Turning to `CCCCC(CC)COC(=O)c1ccc(C(=O)OCC(CC)CCCC)c(C(=O)OCC(CC)CCCC)c1` (centres undefined), the call was inactive.
For `Cn1cc(-c2ccccc2)c(=O)c(-c2cccc(C(F)(F)F)c2)c1`, the call was inactive.
Still for that read-out and setting: in the case of `CN(C)c1ccccc1` it was “inactive”; in that of `CCC(C)c1ccc(O)cc1` (centres undefined), “inactive”; in that of `N#CC(Br)(Br)C(N)=O`, “inactive”.
As for `C1=Cc2cccc3cccc1c23`, the molecule was classed as inactive.
`CO[C@@H]1[C@H](OC(=O)NC(=O)CCl)CC[C@]2(CO2)[C@H]1[C@@]1(C)O[C@@H]1CC=C(C)C`: the result was inactive.
On to `CC(C)(C)OOC(C)(C)CCC(C)(C)OOC(C)(C)C`, for which the call was inactive.
On to `Cc1cccc(N)c1N`, for which the AC50 is 50 µM (active).
As to `O=C(Oc1ccc(Br)cc1)N1CCN2CCC1CC2`, the result was inactive.
On to `O=P(OCCCl)(OCCCl)OCCCl`, for which the outcome was inactive.
Take `CNC(=O)Oc1cccc2c1OC(C)(C)C2`: the AC50 was 38.8 µM (active).
For `ClC1=C(Cl)C2(Cl)C3C(Cl)C=CC3C1(Cl)C2(Cl)Cl` (centres undefined), the outcome was inactive.
Take `[Cl-].[Cl-].[Hg+2]`: the result was inactive.
With `O=Cc1ccco1`, the molecule was called inactive.
On to `Cc1ccc(N)c(N)c1`, for which the call was inactive.
Turning to `COP(=S)(OC)SCN1C(=O)c2ccccc2C1=O`, the result was inactive.
Turning to `CC(C)COC(=O)c1ccccc1C(=O)OCC(C)C`, the molecule was classed as inactive.

Read-out in a further experiment: HGF (gene 3082)
The experiment can be described thus: LTEA_HepaRG_HGF: Life Technologies and Expression Analysis (LTEA) Assay for Hepatocyte Growth Facto (HGF) using HepaRG (AID 2283505). The settings on record: mRNA level, 48 h; actives raise or lower the signal. Put shortly: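 HepaRG, 48 h dosing, 8-pt half-log series from 100 uM in 0.5% DMSO, duplicates. Readout: TaqMan qRT-PCR of HGF mRNA, housekeeping-normalized; bidirectional curve fit vs DMSO baseline.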
Regarding `Nc1cc(Cl)cc(C(=O)O)c1Cl`, the result was inactive.
As for `O=C(Nc1ccccc1)c1ccccc1I`, the molecule was called inactive.
Take `OCCOCCO`: the outcome was inactive.
In the case of `Nc1ccc(Cl)cc1N`, the half-maximal activity concentration (AC50) is 33.6 µM (active).
With `Cc1ccc(N)cc1`, the outcome was inactive.
On the same count and under the same terms, under `N#CC(Br)Br` stands “inactive”.
`Nc1ccc(Oc2ccc(N)cc2)cc1`: the molecule was called inactive.
In the case of `[O-][Cl+]O`, the result was inactive.
For `CCCCCCCCOC(=O)c1ccc(C(=O)OCCCCCCCC)c(C(=O)OCCCCCCCC)c1`, the molecule was called inactive.
As to `COc1cc(C=O)cc2c1[C@H](COC(N)=O)[C@]1(OC(C)=O)ON2C[C@H]2[C@@H]1N2C(C)=O`, the molecule was called inactive.
For `CCCCC(CC)COC(=O)c1ccc(C(=O)OCC(CC)CCCC)c(C(=O)OCC(CC)CCCC)c1` (centres undefined), the call was inactive.
`Cn1cc(-c2ccccc2)c(=O)c(-c2cccc(C(F)(F)F)c2)c1`: the molecule was classed as inactive.
In the case of `CN(C)c1ccccc1`, the call was inactive.
Same read-out and setting: under `CCC(C)c1ccc(O)cc1` (centres undefined) stands “inactive”; under `N#CC(Br)(Br)C(N)=O`, “inactive”; under `C1=Cc2cccc3cccc1c23`, “inactive”.
`CO[C@@H]1[C@H](OC(=O)NC(=O)CCl)CC[C@]2(CO2)[C@H]1[C@@]1(C)O[C@@H]1CC=C(C)C`: the outcome was inactive.
`CC(C)(C)OOC(C)(C)CCC(C)(C)OOC(C)(C)C`: the outcome was inactive.
For `Cc1cccc(N)c1N`, the call was inactive.
On the same count and under the same terms, in the case of `O=C(Oc1ccc(Br)cc1)N1CCN2CCC1CC2` it was “inactive”; in that of `O=P(OCCCl)(OCCCl)OCCCl`, “inactive”; in that of `CNC(=O)Oc1cccc2c1OC(C)(C)C2`, “inactive”.
Regarding `ClC1=C(Cl)C2(Cl)C3C(Cl)C=CC3C1(Cl)C2(Cl)Cl` (centres undefined), the outcome was inactive.
On to `[Cl-].[Cl-].[Hg+2]`, for which the call was inactive.
With `O=Cc1ccco1`, the result was inactive.
On to `Cc1ccc(N)c(N)c1`, for which the call was inactive.
With `COP(=S)(OC)SCN1C(=O)c2ccccc2C1=O`, the outcome was inactive.
Take `CC(C)COC(=O)c1ccccc1C(=O)OCC(C)C`: the molecule was called inactive.
